# Compounds with a hit are over-represented: about 0.92% of the library has one in this group of screens.
# CIT2-GFP yeast: modulators of TOR pathway CIT2-GFP in S. cerevisiae; S. cerevisiae CIT2-GFP strain, flow cytometry, 3 h; 100 means same as DMSO wells; GFP response vs DMSO, % at 10 µM; 320,000 tested, 0.065% active; AID 2029;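 active = GFP response relative to DMSO above a set limit, near the screen mean plus 3 SD, cut at about 150% in these data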;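 also: ratio of well median GFP fluorescence to mean of DMSO wells on the plate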
# AGP1 TOR yeast: yeast TOR pathway AGP1-GFP modulation; 320,000 tested, 0.02% active; AID 2066; GFP response vs DMSO, % at 10 µM; S. cerevisiae AGP1-GFP multiplex flow cytometry, 3 h; GFP as percent of DMSO wells;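 active = GFP response relative to DMSO above a set limit, near screen average plus 3 SD, cut at about 150% in these data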;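 also: median GFP channel fluorescence of the gated AGP1 strain per well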
# LAP4-GFP MLPCN: modulators of TOR pathway LAP4-GFP in S. cerevisiae. GFP response vs DMSO, % at 10 µM. 320,000 tested, 0.34% active. S. cerevisiae LAP4-GFP multiplex, flow cytometry GFP, 3 h; median GFP as percent of DMSO wells;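 active = GFP response vs DMSO above a set limit, about the screen mean plus 3 SD, cut at about 150% in these data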
# RPL19A-GFP yeast: modulators of TOR pathway RPL19A-GFP in S. cerevisiae | 330,000 tested, 0.3% active | AID 2025 | S. cerevisiae RPL19A-GFP strain, flow cytometry, 3 h; hits give low values | percent response vs DMSO, % at 10 µM;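 active = percent response vs DMSO below 50%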;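 also: median channel GFP fluorescence of the barcoded RPL19A-GFP strain; ratio of sample median GFP to plate DMSO average so 100% = DMSO; lower means less RPL19A-GFP as with rapamycin TOR inhibition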
# MEP2 TOR yeast: yeast TOR pathway MEP2-GFP modulation; S. cerevisiae MEP2-GFP strain, flow cytometry GFP, 3 h; 100% = DMSO control level; GFP response vs DMSO, % at 10 µM; 330,000 tested, 0.51% active; AID 2016;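 active = GFP response versus DMSO above a set limit, roughly screen mean plus 3 SD, cut at about 180% in these data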;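 also: median GFP fluorescence of the barcode-gated MEP2-GFP cells per well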
# LAP4-GFP pick2: reconfirmed LAP4-GFP TOR pathway modulator in yeast; shares compounds with LAP4-GFP MLPCN; S. cerevisiae LAP4-GFP strain, flow cytometry GFP, 3 h; GFP response vs DMSO, % at 10 µM; 590 tested, 20% active; AID 2621;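 active = GFP signal as percent of the solvent control above about 150%, meaning raised reporter expression, limit read from the data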;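 also: ratio of well median GFP fluorescence to plate DMSO mean so 100% = DMSO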
# MEP2 cherry2: reconfirmed MEP2-GFP TOR pathway modulator in yeast | 590 tested, 10% active | S. cerevisiae MEP2-GFP strain, flow cytometry GFP, 3 h | GFP response vs DMSO, % at 10 µM | shares compounds with LAP4-GFP MLPCN;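 active = GFP signal above 150% of the solvent control wells, that is a rise of more than half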;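 also: median channel GFP fluorescence of all gated yeast cells per well; ratio of median GFP to plate DMSO average so 100% = DMSO level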
# RPL19A GFP CP2: reconfirmed modulator of RPL19A-GFP TOR reporter in yeast | shares compounds with LAP4-GFP MLPCN | GFP response vs DMSO, % at 10 µM | AID 2623 | S. cerevisiae RPL19A-GFP strain, flow cytometry GFP, 3 h; hits give low values; 100% means same as DMSO wells | 590 tested, 3% active;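 active = under 65% GFP response relative to DMSO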;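 also: median GFP channel fluorescence per well over the all cells gate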
# CIT2-GFP pick2: reconfirmed modulator of CIT2-GFP TOR reporter in yeast. shares compounds with LAP4-GFP MLPCN. S. cerevisiae CIT2-GFP strain, flow cytometry GFP, 3 h; DMSO control wells read 100%. GFP response vs DMSO, % at 10 µM. 590 tested, 8% active. AID 2624;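 active = GFP response vs DMSO above about 150%, limit read from the data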;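 also: median green fluorescence per well over all gated yeast cells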
# AGP1-GFP pick2: reconfirmed modulator of AGP1-GFP TOR reporter in yeast | shares compounds with LAP4-GFP MLPCN | S. cerevisiae AGP1-GFP strain, flow cytometry GFP, 3 h | percent response vs DMSO, % at 10 µM | 590 tested, under 10 active;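 active = over 150 percent of DMSO response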;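 also: median GFP channel fluorescence over all cells without mother daughter split; sample median GFP divided by mean DMSO control so 100% equals DMSO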
# Yeast autofluor: counter-screen for compound autofluorescence in yeast s288c cells; shares compounds with LAP4-GFP MLPCN; S. cerevisiae s288c, 520 nm autofluorescence, flow cytometry, 3 h; hits give high values; zero means same as solvent-only cells; fluorescence change (kMESF span) at 33 µM; 610 tested, under 10 active; AID 2757;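 active = fluorescence span over the dose series, or activity score, above about 33, limit read from the data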
# Yeast autofl DR: TOR screen hit shows autofluorescence in yeast s288c; shares compounds with LAP4-GFP MLPCN; S. cerevisiae s288c parental, compound autofluorescence, flow cytometry, 3 h; fluorescence change (span) at 33 µM; 110 tested, under 10 active;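 active = fluorescence change span, or the activity score built from it, above 25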
# TORC1 bypass gr: compounds blocking wildtype yeast growth but not TORC1 bypass cells | 120 tested, under 10 active | shares compounds with LAP4-GFP MLPCN | S. cerevisiae BY4741 spot growth rating, 48-72 h; hits give low values | growth rating (0-3) at 30 µM;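 active = growth rating at most 1 for wild type yeast while the TORC1 bypass strain still grows fully, rated 3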
# Active calls of the source: *; / = no result shown.
SMILES,CIT2-GFP yeast,AGP1 TOR yeast,LAP4-GFP MLPCN,RPL19A-GFP yeast,MEP2 TOR yeast,Yeast autofluor,others
CNc1nc(N)c([N+](=O)[O-])c(NCc2ccccc2)n1,102,106,91,104,104,/,Yeast autofl DR=0;TORC1 bypass gr=3
Cc1c(C(=O)N(C)CCC#N)oc2ccc(S(=O)(=O)N3CCOCC3)cc12,101,105,106,98,96,/,
COc1ccc(N=Cc2nc(-c3ccccc3)oc2OC(C)=O)cc1,89,101,120,103,98,0,
Cc1cc(-c2cc(C(=O)NCc3ccccc3)on2)nc(S(C)(=O)=O)n1,88,97,103,95,98,/,LAP4-GFP pick2=102;MEP2 cherry2=98;RPL19A GFP CP2=101;CIT2-GFP pick2=101;AGP1-GFP pick2=99
CCS(=O)(=O)N1Cc2ccccc2CC1C(=O)N(C)CC(=O)Nc1ccc(OC)cc1 (stereo unspecified),92,97,100,101,101,/,
O=C(COc1ccc(F)cc1Cl)Nc1nc(-c2ccccn2)cs1,87,98,171*,92,109,0.1,Yeast autofl DR=0.08;TORC1 bypass gr=3
CCOC(=O)c1cnc(SC)nc1Oc1cccc(NC(=O)c2cccc(Cl)c2Cl)c1,106,101,98,99,100,/,
CSC1=NS(=O)(=O)c2c(C)nn(C)c2S1,68,94,154*,85,92,0,Yeast autofl DR=0;TORC1 bypass gr=3
O=c1n(Cc2ccccc2)nc2n1-c1ccccc1SC2,92,109,118,100,98,/,
CCOC(=O)c1nnn(-c2nonc2N)c1CN1CCCCCC1,103,99,97,95,99,/,
Cc1ccc(NC(=O)C/C(N)=N/OC(=O)Nc2cccc(C)c2)cc1,106,99,100,99,110,/,
NS(=O)(=O)c1ccc(N2CCOCC2)c(C(=O)NCCCSc2ccccc2)c1,96,94,95,98,96,/,
CCCCNC(=O)c1cc2c(-c3ccc(Cl)cc3)nn(C)c2s1,151*,104,157*,105,216*,/,LAP4-GFP pick2=103;MEP2 cherry2=105;RPL19A GFP CP2=100;CIT2-GFP pick2=99;AGP1-GFP pick2=98
Cc1ccc(/C=C2\SC(=S)N(CC3CCCO3)C2=O)o1 (stereo unspecified),113,108,171*,102,108,0.31,
Cc1ccc(NS(=O)(=O)c2c(C)noc2C)cc1,100,91,117,103,106,/,
Cc1cc2c(cc1S(=O)(=O)N1CCCC1)n(C)c(=O)c(=O)n2C,101,106,99,102,117,/,
COC(=O)c1cccc(-c2cc(Nc3cc(C)[nH]n3)nc(NCc3ccccc3)n2)c1,/,/,/,/,/,/,TORC1 bypass gr=3
Cc1c(NC(=O)c2ccco2)cccc1C(=O)NN1C(=O)c2ccccc2C1=O,112,103,88,108,107,/,
NC(=O)c1c(NC(=O)Cc2ccccc2)sc2c1CCN(Cc1ccccc1)C2,94,93,100,96,98,/,
COc1cccc(/C=N/NC(=O)CC2C(=O)NN=C2C)c1OC (stereo unspecified),108,103,96,96,108,/,
Cc1cc(NC(=O)CSc2nnc(-c3ccncc3)n2-c2ccc(F)cc2)no1,91,75,98,63,135,/,LAP4-GFP pick2=100;MEP2 cherry2=103;RPL19A GFP CP2=100;CIT2-GFP pick2=97;AGP1-GFP pick2=97
COc1ccc([N+](=O)[O-])c(S(=O)(=O)c2ccc(Cl)cc2)n1,100,108,102,100,108,0.72,Yeast autofl DR=0.63;TORC1 bypass gr=3
Cc1nc2ccccc2n1CCC(=O)O,104,103,97,99,110,/,
CN(CC(=O)NCc1ccccc1Cl)S(=O)(=O)c1cccs1,97,17,87,73,142,/,
COc1ccc(CN(Cc2cccn2C)S(=O)(=O)c2cccc(C(F)(F)F)c2)cc1,95,96,105,98,95,/,
SMILES,CIT2-GFP yeast,AGP1 TOR yeast,LAP4-GFP MLPCN,RPL19A-GFP yeast,MEP2 TOR yeast,Yeast autofluor,others
COCCNc1nc(C)cc(-c2cc(C(=O)Nc3ccccc3)on2)n1,93,89,103,98,90,/,LAP4-GFP pick2=102;MEP2 cherry2=103;RPL19A GFP CP2=100;CIT2-GFP pick2=107;AGP1-GFP pick2=98
O=C1C[C@H](NC(=O)OCc2ccccc2)CO1,89,101,97,98,110,/,
CCOC(=O)C(C(=O)OCC)c1cc(Br)c2noc3c2c1C(=O)c1ccccc1-3,89,86,143,93,111,/,
O=C(c1ccccn1)c1conc1C(=O)c1ccc(Br)cc1,192*,103,331*,112,281*,2.4,
O=C1NC(=O)C(=O)N1,88,89,130,96,95,/,
Oc1c(Br)cc(Br)cc1C=Nc1ccc2[nH]ncc2c1,80,80,184*,70,92,1,
CCN(Cc1ccncc1)Cc1cn[nH]c1-c1ccc(OC)cc1F,102,99,99,95,102,/,

# High-throughput results as filed in PubChem.
